Only some compounds are listed: those with a hit (about 3.2% of all), similar ones and a draw of the others.
LASV entry inh: blocks Lassa virus binding to or entry into cells. Lassa virus pseudotype entry inhibition, cell reporter. Potency, µM (series often up to 37.9 µM), without a hit: top-dose activity change, negative = inhibition, usual class: inhibitors. 300,000 compounds, 1.2% hits; calls by dose curve; tested in HEK293 cells; note: nearly all actives have a fitted effect of over 50% in size
FMDV antiviral: foot and mouth disease virus antiviral activity | FMDV antiviral cell-based qHTS | Potency, µM (highest dose often 57.9 µM), for inactives: at the top dose activity change, negative = inhibition, usual class: inhibitors | 410,000 compounds, 1.2% hits | AID 1159524; calls by dose curve; tested in HEK293T cells; note: read-out not given here; nearly all actives have a fitted effect of over 45% in size
VACV Venus inh: inhibitors of vaccinia virus (Venus reporter); Vaccinia virus Venus reporter expression, fluorescence; Potency, µM (doses to about 36.5 µM), for the others: at the highest dose activity change, negative = inhibition, usual class: inhibitors; 330,000 compounds, 0.46% hits; calls by dose curve; tested in A549 cells; note: nearly all actives have a fitted effect of over 30% in size
Marburg entry inh: blocks Marburg virus binding to or entry into cells. Potency, µM (doses to about 37.8 µM), without a hit: at the top dose activity change, negative = inhibition, usual class: inhibitors. 300,000 compounds, 1.8% hits. Marburg virus pseudotyped entry inhibition, cell reporter; calls by dose curve; tested in HEK293 cells
VACV mCherry inh: vaccinia inhibition (mCherry reporter); Vaccinia virus mCherry reporter infection, fluorescence; Potency, µM (series often up to 36.5 µM), without a hit: at the highest dose activity change, negative = inhibition, hits mostly inhibitors; 310,000 compounds, 0.63% hits; AID 720579; calls by dose curve; tested in A549 cells; note: nearly all actives have a fitted effect of over 35% in size
An asterisk follows results filed as active; i = inactive; ? = inconclusive; . = no result given; ! = not confirmed by another sample; [ ] = dose if it differs, or a comment. % is set by controls: 0 for no effect and ±100 for the full control effect; potency is the fitted concentration of half-maximal effect.

SMILES | LASV entry inh | FMDV antiviral | VACV Venus inh | Marburg entry inh | VACV mCherry inh
CCc1ccc(CN2CCC(n3nccc3NC(=O)c3ccccc3Cl)CC2)cc1 | ? | 32µM* | -23% | ? | -27%
Cc1ccc(-c2nn(CC(=O)NCc3cc(-c4nn(C)c(=O)c5ccccc45)ccc3C)c(=O)c3ccccc23)cc1 | ? | 16µM* | ? | 3.2µM*! | ?
O=C(NCc1ccccc1)c1ccc(-c2ccc(F)cc2)o1 | 6.5µM* | 24% | . | -3% | .
CCS(=O)(=O)N1CCN(c2ccc([N+](=O)[O-])c(NC(C)c3ccccc3)c2)CC1 (stereo not given) | ? | -23% | -5% | ? | .
C=CCN1c2ccccc2[C@]23CCC(=O)N(CCCOC(C)C)C2=NC(C(=O)OC)=C(C(=O)OC)[C@H]13 | . | . | . | -10%[14.2 µM] | .
CC(c1ccccc1)N(CCC(c1ccccc1)C1CCOC(C)(C)C1)C(=O)c1ccco1 (stereo not given) | ? | ? | -9% | 4µM* | -13%
Cc1nc(-c2ccc(-c3ccc(C(=O)N4CCc5cc6c(cc54)C4(CCN(C)CC4)CO6)cc3)c(C)c2)no1 | . | -17% | . | 5µM* | .
O=C(COc1ccccc1Cl)N(Cc1cccs1)C1CCS(=O)(=O)C1 (stereo not given) | 0.5µM* | -9% | -6% | 13%[46.1 µM] | -14%
O=C(c1cccc(COc2cccc3ccccc23)c1)N1CCCC1 | 8.2µM* | 14% | . | ? | .
CCN(c1ccc(NC(=O)COC(=O)CCc2cc(OC)c(OC)c(OC)c2)cc1)C(C)C | . | 8% | -3% | . | -6%
COc1ccc(O)c(C(=O)CC(=O)c2ccc(F)cc2)c1 | 10µM* | 0% | -10% | 13µM* | -2%
COc1ccc(C(=O)c2ccc(N3CCN(C(=O)c4ccc(F)cc4)CC3)c(F)c2)cc1Br | -14% | ? | -17% | 7% | -8%[1.46 µM]
COc1cc(OC)cc(C(=O)Oc2ccc(/C=N/Nc3nc4ccccc4s3)cc2OC)c1 | ? | 22% | -13% | ? | -21%
O=C(Nc1cccc(S(=O)(=O)c2cccc(NC(=O)C3CC3)c2)c1)C1CC1 | 21µM* | . | ? | ? | -14%
C[C@@H]1O[C@@H](O[C@@H]2C=C3CC[C@@H]4[C@@H](CC[C@]5(C)[C@H](c6ccc(=O)oc6)CC[C@@]45O)[C@@]3(C)CC2)[C@H](O)[C@H](O)[C@H]1O | . | . | 6.3µM* | . | 10µM*
COc1ccccc1NC(=O)Nc1nc(CC(=O)NCc2c(F)cccc2F)cs1 | ? | -9% | -19% | ? | -5%
CN(C)CC/C=C1\c2ccccc2Sc2ccc(Cl)cc21 | ? | -23% | ? | ? | ?
O=C(Cn1cccn1)N1CCOc2c(cc(-c3ncc(C(F)(F)F)cc3Cl)cc2OCC2CCCO2)C1 (stereo not given) | . | -16% | -14% | . | i
COC(=O)CCc1c(C)[nH]c(C(=O)OCc2ccccc2)c1C | 7.1µM* | 27% | -7% | -13% | -17%
COC(=O)C1=C(C)N(Cc2ccccc2)C(=NCc2ccc3c(c2)OCO3)NC1CCc1ccccc1 (stereo not given) | ? | . | . | -12%[14.2 µM] | .
CC(C)(C)c1ccc(C(=O)OCC(=O)Nc2cccc(S(=O)(=O)NC3=NCCC3)c2)cc1 | . | -3% | -15% | . | -3%
COc1ccccc1N1CCN(C(=O)C2CCCN(S(=O)(=O)c3ccc4c(c3)oc(=O)n4C)C2)CC1 (stereo not given) | ? | 25µM* | -14% | ? | -10%
CCc1cccc(CC)c1NC(=O)COC(=O)C1(c2ccc(Cl)cc2)CCCC1 | 4% | -27% | -13% | -10% | i
Cc1nc2ccc(NC(=O)c3cc(S(=O)(=O)N(C)c4ccccc4)ccc3Cl)cc2s1 | -29% | ? | -14% | ? | -25%
CCN(CC)C(=O)[C@H]1C[C@H](CC(=O)NCc2ccco2)C(=O)N2CCc3c([nH]c4cc(-c5ccco5)ccc34)[C@]12C | . | -20% | ? | . | -9%
SMILES | LASV entry inh | FMDV antiviral | VACV Venus inh | Marburg entry inh | VACV mCherry inh
C[n+]1ccnc2ccccc21 | . | . | 2.2µM* | . | 7.9µM*
COc1ccc(CCNC(=S)Nc2ccc(S(=O)(=O)Nc3ncccn3)cc2)cc1OC | . | 6% | . | . | .
CC(C)C(=O)NC(c1ccc(N(C)C)cc1)c1ccc2cccnc2c1O (stereo not given) | . | . | ? | . | 4µM*
C=CCOc1ccc(CN(C)C(=O)CNC(=O)c2ccc(-c3ccccc3)cc2)cc1 | ? | 13µM* | -30% | ? | i
COc1ccc(Cl)cc1NC(=O)CCCS(=O)(=O)c1nc(-c2ccc(OC)c(OC)c2)cc(C(F)(F)F)n1 | -4%[46.1 µM] | ? | -13% | ? | -12%
COc1cccc(CN(C)C(=O)c2cccc(S(=O)(=O)N3CCN(c4ccc(F)cc4)CC3)c2)c1OC | ? | 20µM* | -15% | 2µM* | ?
CN(c1ccc(-c2csc(NC(=O)CCCc3nc4ccccc4c(=O)[nH]3)n2)cc1)S(C)(=O)=O | . | 35µM* | -20% | . | -9%
CN(C)c1nc2n(c(=O)n1)[C@H](C#N)CS2 | . | . | . | 2% | .
CCC(C)(C)NC(=O)C(c1ccc(C)cc1)N(Cc1cccs1)C(=O)c1ccc2c(c1)OCCO2 (stereo not given) | ? | -22% | -11% | 15µM* | -21%
CC(=O)Nc1cc(OC(C)=O)c2nonc2c1OC(C)=O | ? | ? | 7.9µM* | ? | 7.9µM*
CC(C)C(=O)NC(c1cccs1)c1cc([N+](=O)[O-])c2cccnc2c1O (stereo not given) | -7% | -25% | ? | ? | 11µM*
CCc1ccc(/C=C2\SC(=S)N(CCC(=O)N3CCN(C)CC3)C2=O)cc1 | . | 22% | 10µM* | . | ?
CCOC(=O)c1cnc2ccc(OC)cc2c1Nc1ccc(OCc2ccccc2Cl)cc1 | ? | ? | -6% | . | -15%
COC(=O)[C@@H]1CC[C@H](C)[C@@H](c2ccc(C)cc2)N1C(=O)c1ccc(C=NOC[C@H]2O[C@H](c3ccccc3)C=C[C@H]2Oc2ccc(OC)cc2)cc1 | . | . | . | -7%[14.2 µM] | .
Cc1n[nH]c(C)c1CCc1nc2c3ccccc3nc(SCC(=O)Nc3ccccc3F)n2n1 | -15% | -12% | ? | ? | ?
CCOC(=O)C1C(C(=O)Nc2cccc(C(F)(F)F)c2)C1C(=O)NC(C)C (stereo not given) | ? | 32µM* | -4% | 7%[46.1 µM] | i
CCN(CC)c1ccc(C(NC(=O)C(C)C)c2ccc3cccnc3c2O)cc1 (stereo not given) | . | -22% | ? | . | ?
COc1ccc(OC)c(C2=NOC(C(=O)Nc3ccccc3SC)C2)c1 (stereo not given) | -6% | 15% | . | 1% | .
O=C(N/N=C/c1ccc(O)cc1O)c1ccc(CN2C(=O)c3cccc4cccc2c34)cc1 | 5.2µM* | -19% | ? | 3.2µM* | 2.5µM*
CCCCn1c(O)c(/C(CC)=N/N2CCCCC2c2cccnc2)c(=O)[nH]c1=S (stereo not given) | ? | 0% | -9% | ? | -15%
CC(=O)Nc1ccc(NC(=O)COC(=O)c2cc([N+](=O)[O-])ccc2N2CCOCC2)cc1 | -4% | -7% | -14% | -18% | 0%
CN(Cc1nc2ccccc2c(=O)[nH]1)C(=O)c1ccc(S(=O)(=O)N(C)C)cc1 | 12% | -11% | . | 4% | .
O=C1Nc2ccccc2[C@@]12O[C@H](COc1ccccc1)CC1=C2CCC1 | . | . | . | 10%[14.2 µM] | .
CCOC(=O)c1cccc(NC(=O)NCc2ccc3c(c2)CCN3C(=O)c2ccccc2)c1 | ? | 40µM* | ? | . | ?
O=C(O)c1ccc(-c2ccccc2C(F)(F)F)o1 | 1% | 0% | -7% | 25% | -10%
Cc1cccc(N2CCN(C(=O)C3CCN(c4ncnc5c4nc4n5CCCCC4)CC3)CC2)c1C | ? | 20µM* | ? | . | -26%
CC(=O)Nc1c(C)nn(-c2ccccc2)c1N1CCC(C(=O)NCc2cccc(F)c2)CC1 | -5%[46.1 µM] | 0% | -8%[7.34 µM] | . | -4%[7.34 µM]
COc1ccc(NC(=O)C(=O)NCC(c2cccnc2)N2CCc3ccccc32)cc1OC (stereo not given) | 5%[46.1 µM] | -22% | -14% | . | -26%

Assay outcomes from PubChem BioAssay.
